PubChem BioAssay (Tox21)
“And” between values parts separate entries of the source, which are not always exact repeats. Equal entries are not always repeated. Records with an inconclusive call do not appear. Some compounds were tested as several samples or in several runs, with calls that do not always agree. The source made the active and inactive calls. The call rests on the fitted dose curve; in most records, active means well fitted cell-killing curve with a large enough effect in the repeat runs; inconclusive means weak or mixed curves; inactive means no such curve, though single readings can be large or run the other way.
Potency means the concentration at half of the fitted maximal effect.

Experiment: qHTS assay to identify small molecule agonists of the peroxisome proliferator-activated receptor delta (PPARd) signaling pathway - cell viability counter screen (AID 743211); further: nearly all actives have a fitted effect of over 55% in size
Details: PPARd-bla HEK293H viability, CellTiter-Glo luminescence, 17 h; series mostly up to 62.6 µM
From the text: U.S. Tox21 Program National Center for Advancing Translational Sciences [NCATS] NIH Chemical Genomics Center [NCGC] U.S. Environmental Protection Agency [EPA] National Institutes of Environmental Health Sciences [NIEHS] National Toxicology Program [NTP] U.S. Food and Drug Administration [FDA] Tox21 Assay Overview: The peroxisome proliferator-activated receptors (PPARs) are lipid-activated transcription factors of the nuclear receptor superfamily with three distinct subtypes namely PPAR alpha, PPAR delta (PPARd) and PPAR gamma. All these subtypes heterodimerizes with Retinoid X receptor (RXR) and have different physiological functions. […] To identify the compounds that activate PPAR-delta signaling, GeneBLAzer PPAR delta UAS-bla HEK293H cell line (Invitrogen, Carlsbad, CA, USA) containing a beta-lactamase reporter gene under the control of an Upstream Activator Sequence (UAS) was used to screen the Tox21 compound library. The cytotoxicity of the Tox21 compound library against the PPARd-bla cell line was tested in parallel by measuring the cell viability using CellTiter-Glo assay (Promega, Madison, WI) in the same wells.
Tox21 Assay Protocol Summary: PPARd-bla cells were dispensed at 3000 cells/6uL/well in 1536-well black wall/clear bottom plates using a Multidrop Combi (Thermo Fisher Scientific, Waltham, MA) dispenser. After the assay plates were incubated at 37 C and 5% CO2 for 5 h, 23 nL of compounds dissolved in DMSO, positive controls or DMSO only was transferred to the assay plate by a Pintool station (Kalypsys, San Diego, CA). The assay plates were incubated at 37C for 17 h. After 1 uL of LiveBLAzerTM B/G FRET substrate was added using a Bioraptr Flying Reagent Dispenser (FRD) workstation (Beckman Coulter, Indianapolis, IN, USA), the plates were incubated at room temperature for 2 h, and fluorescence intensity was measured by an Envision plate reader (PerkinElmer, Shelton, CT). For cell viability readout that measures cytotoxicity, 3 ul/well of CellTiter-Glo reagent was added into the assay plates using a Bioraptr FRD. After 30 min incubation at room temperature, the luminescence intensity in the plates was measured using a ViewLux plate reader (PerkinElmer).
In the case of COC(=O)N(C(=O)N1CO[C@@]2(C(=O)OC)Cc3cc(Cl)ccc3C2=N1)c1ccc(OC(F)(F)F)cc1, the Potency is reported as “inactive”. For C[C@H]1CC[C@@H]2[C@@H](C)[C@H]3[C@H](C[C@H]4[C@@H]5CC=C6CC(O[C@@H]7O[C@H](CO)[C@H](O)[C@H](O[C@@H]8O[C@H](CO)[C@@H](O)[C@H](O)[C@H]8O)[C@H]7O[C@H]7O[C@@H](C)[C@H](O)[C@@H](O)[C@H]7O)CC[C@]6(C)[C@H]5CC[C@]34C)N2C1 (stereo not given in full), the Potency was 1.43 µM (active). For [CH3][Hg][Cl], the Potency was 12.3 µM (active). In the case of Oc1ccc(C(c2ccc(O)cc2)(C(F)(F)F)C(F)(F)F)cc1, the Potency is reported as “inactive and 54.9 µM (active)”. With ClC1=C(Cl)C2(Cl)C3C(Cl)C=CC3C1(Cl)C2(Cl)Cl (stereo not given) the Potency was 38.9 µM (active). For Nc1ccccc1C(=O)Oc1ccc2ccccc2c1, the Potency was “inactive”. With Cc1ccc(OP(=O)(Oc2ccccc2)Oc2ccccc2)cc1 the Potency was “inactive”. With O=c1c(C2CC(c3ccc(-c4ccc(Br)cc4)cc3)Cc3ccccc32)c(O)sc2ccccc12 (stereo not given) the Potency was 29.8 µM (active). In the case of [Hg+2].[I-].[I-], the Potency is reported as 2.19 µM (active). In the case of S=C(SSC(=S)N1CCCCC1)N1CCCCC1, the Potency is reported as 0.188 µM (active). In the case of CN(C)C(=S)[S-].CN(C)C(=S)[S-].[Cu+2], the Potency is reported as 0.946 µM (active). In the case of COc1ccc(/C(=C/C(=O)N2CCOCC2)c2ccc(Cl)cc2)cc1OC, the Potency is reported as “inactive”. For O=C(CCl)Nc1ccccc1, the Potency was 49 µM (active). With CCCOCC(=Nc1ccc(Cl)cc1C(F)(F)F)n1ccnc1 the Potency was 13.8 µM (active). For CCCCCCCCCCCCCCCCCCn1cc[n+](C)c1, the Potency was 10.9 µM (active). In the case of CN(C)C(=S)S, the Potency is reported as 546 nM (active) and 5.49 µM (active). In the case of CC(C)CC(C)Nc1ccc(Nc2ccccc2)cc1 (stereo not given), the Potency is reported as 38.3 µM (active). With Cc1cc(C)c(C2=C(OC(=O)CC(C)(C)C)C3(CCCC3)OC2=O)c(C)c1 the Potency was “inactive”. With CN(C)C1CSSSC1 the Potency was “inactive”. With CCOCn1c(-c2ccc(Cl)cc2)c(C#N)c(Br)c1C(F)(F)F the Potency was 19.5 µM (active). With CN(C)S(=O)(=O)N(SC(F)(Cl)Cl)c1ccccc1 the Potency was 24.5 µM (active). For COc1cc(N)c(Cl)cc1C(=O)NC1CN2CCC1CC2 (stereo not given), the Potency was “inactive”. For Oc1ccc(C2(c3ccc(O)cc3)c3ccccc3-c3ccccc32)cc1, the Potency was 43.6 µM (active). For Clc1ccc(CSC(Cn2ccnc2)c2ccc(Cl)cc2Cl)cc1 (stereo not given), the Potency was 33.5 µM (active). In the case of O=CC(Br)(Br)Br, the Potency is reported as 17.3 µM (active). For CCCCN(CCCC)C(=S)[S-].CCCCN(CCCC)C(=S)[S-].[Zn+2], the Potency was 6.16 µM (active). In the case of N#CSCSC#N, the Potency is reported as 50.1 µM (active) and 43.2 µM (active). With C1CCC2CCCCC2C1 (stereo not given) the Potency was “inactive”. In the case of CC(C)CC(C)(c1ccc(O)cc1)c1ccc(O)cc1, the Potency is reported as 55.1 µM (active) and 34.7 µM (active). In the case of CC1CCC(C(C)C)C(OC(=O)c2ccccc2N)C1 (stereo not given), the Potency is reported as 24.2 µM (active). In the case of CS(=O)(=O)c1ccc(C(=O)C2C(=O)CCCC2=O)c([N+](=O)[O-])c1, the Potency is reported as “inactive”. For CC(=O)[O-].CC(=O)[O-].[Hg+2], the Potency was 1.74 µM (active). In the case of N#CCCC(Br)(C#N)CBr (stereo not given), the Potency is reported as “inactive”. With CC[C@H]1C[C@@H]2C[C@H]3c4[nH]c5ccc(OC)cc5c4CCN(C2)[C@@H]13 the Potency was 60.1 µM (active). In the case of CC(C)CCCCCCCOP(=O)(Oc1ccccc1)Oc1ccccc1, the Potency is reported as 27.7 µM (active). In the case of BrC(Br)C(Br)(Br)Br, the Potency is reported as 49.3 µM (active). In the case of CC(C)(C)C(O)/C(=C\c1ccc(Cl)cc1Cl)n1cncn1 (stereo not given), the Potency is reported as 66.5 µM (active). For O=C(CCl)C(Cl)Cl, the Potency was 17.5 µM (active). For CN(C)[C@@H]1C(=O)C(C(N)=O)=C(O)[C@@]2(O)C(=O)C3=C(O)c4c(O)ccc(Cl)c4[C@@](C)(O)[C@H]3C[C@@H]12, the Potency was “inactive”. For CCN, the Potency was “inactive”.
